SRC1 inh: inhibitors of human steroid receptor coactivator 1 (SRC1); Q15788; hit rate 0.12% among 360,000; HEK293 GAL4-SRC1 luciferase reporter, luminescence; inhibition, % at 3.6 µM;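 active = inhibition above the campaign mean plus 3 SD, with each screening campaign given its own cutoff, cut at about 60% in these data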;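 note: 0% = DMSO treated cells and 100% = gossypol at 36 µM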
NCOA3 inh: human NCOA3 inhibition | AID 588352 | hit rate 0.17% among 360,000 | Q9Y6Q9 | HEK293 GAL4-SRC3 luciferase reporter, luminescence | inhibition, % at 3.6 µM;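 active = inhibition above a per-campaign cutoff, the mean of all compounds plus 3 SD, cut at about 60% in these data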;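 note: 0% = DMSO-treated cells and 100% = gossypol-treated cells at 36 µM; higher means less SRC3-driven luciferase light from the GAL4 reporter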
LRH-1 inv ag: inverse agonists of human LRH-1 (NR5A2); hit rate 0.13% among 360,000; inhibition, % at 3.6 µM; HEK293T StAR-luciferase reporter, LRH-1 transfected, 24 h;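 active = inhibition above the mean inhibition of all tested compounds plus 3 SD, cut at about 73% in these data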;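 note: 0% = DMSO wells and 100% = reporter-only cells lacking LRH-1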
Target sequence (O00482 whole entry, looked up): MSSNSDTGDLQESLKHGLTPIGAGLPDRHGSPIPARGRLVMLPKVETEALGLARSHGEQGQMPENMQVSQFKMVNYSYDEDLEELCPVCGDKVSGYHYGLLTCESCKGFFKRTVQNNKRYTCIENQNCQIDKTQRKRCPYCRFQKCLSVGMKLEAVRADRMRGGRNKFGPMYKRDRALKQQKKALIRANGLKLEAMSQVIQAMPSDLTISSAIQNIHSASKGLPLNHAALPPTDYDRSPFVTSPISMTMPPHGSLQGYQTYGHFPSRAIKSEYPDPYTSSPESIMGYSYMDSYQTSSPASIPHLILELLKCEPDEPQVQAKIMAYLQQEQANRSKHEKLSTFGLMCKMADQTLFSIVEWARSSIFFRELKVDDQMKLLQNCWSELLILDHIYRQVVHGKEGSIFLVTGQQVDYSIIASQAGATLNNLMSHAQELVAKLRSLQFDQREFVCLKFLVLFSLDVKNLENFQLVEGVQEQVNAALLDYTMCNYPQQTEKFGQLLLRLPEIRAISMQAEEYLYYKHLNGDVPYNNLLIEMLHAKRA
NCOA2 inhibitor: inhibits human steroid receptor coactivator 2; Q15596; HEK293 GAL4-SRC2 luciferase reporter, luminescence; inhibition, % at 9 µM; hit rate 0.17% among 370,000; AID 651957;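 active = inhibition above the mean inhibition of all tested compounds plus 3 SD, set per campaign, cut at about 52% in these data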;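 note: 0% = DMSO treated cells and 100% = cells given Gossypol at 36 µM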
GalR3 antagonist: antagonists of human GalR3 | HEK293 GalR3-CNG cAMP membrane potential fluorescence; galR3 body fused to GalR1 C-terminus | hit rate 0.44% among 360,000 | O60755 | inhibition, % at 3 µM;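 active = inhibition above the screen-wide average plus 3 SD, cut at about 13% in these data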;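 note: forskolin and galanin both at EC90 stimulate the cells; cAMP rise reported by CNG channel membrane potential dye signal; 0% = forskolin plus galanin with DMSO and 100% = forskolin alone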
NR2F2 inh: inhibitors of human COUP-TFII (NR2F2) | HEK293T NGFI-A luciferase reporter, luminescence | AID 686940 | P24468 | inhibition, % at 8.6 µM | hit rate 0.7% among 370,000;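 active = inhibition above a per-plate cutoff, mean inhibition of test wells between control levels plus 3 SD, cut at about 38% in these data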;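 note: cells cotransfected with COUP-TFII expression vector driving the NGFI-A reporter; 0% = median of COUP-TF2 test wells and 100% = reporter-only cells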
VP16 Luc counter: inhibits VP16 reporter, flagging COUP-TFII antagonist hits | AID 687007 | HEK293 Gal4-VP16 luciferase reporter, luminescence | inhibition, % at 8.5 µM | hit rate 25% among 2,500 | shares compounds with NR2F2 inh; in the data active = inhibition above about 13%
NR2F2 inh conf: confirmation of human COUP-TFII (NR2F2) inhibitors | shares compounds with NR2F2 inh | HEK293 NGFI-A luciferase reporter, luminescence | inhibition, % at 8.5 µM | hit rate 45% among 2,500 | AID 687008;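 active = mean inhibition over three repeats above a set limit taken from the earlier primary screen, cut at about 38% in these data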;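 note: 100% = cells given the luciferase reporter alone without the COUP-TF2 vector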
Numbers without * were called inactive. This is a sample that favours compounds with a hit; in the whole collection about 1.1% have one here.

How did Cc1ccc(NS(=O)(=O)c2cn(C)c(=O)n(C)c2=O)cc1C do in these assays?
SRC1 inh: 1; NCOA3 inh: 5; LRH-1 inv ag: 13; NCOA2 inhibitor: -1; NR2F2 inh: -12

How did O=S(=O)(c1ccccc1Cl)N1CCCC1c1nc(-c2ccccc2Cl)no1 (stereo not drawn) do in these assays?
SRC1 inh: 0; NCOA3 inh: 8; LRH-1 inv ag: 3; NCOA2 inhibitor: 8; GalR3 antagonist: 1; NR2F2 inh: 11

Results for CCC[C@H]1[C@@H](OC(=O)NCc2ccc(C(F)(F)F)cc2)CC[C@@]23CCCN2C(=O)CCC[C@@H]13 ?
NR2F2 inh: 26

Results for CCOC(=O)N1CCN(C(=O)C[C@@H]2C(=O)N3CCCC4=C3[C@@]2(C(=O)OCC)CCC4)CC1 ?
NCOA2 inhibitor: -15; NR2F2 inh: 7

Results for CCOc1ccc(-c2cc(C(=O)OC)c3n(c2=O)CCC3)cc1 ?
NCOA2 inhibitor: -15; NR2F2 inh: -5

Results for O=C(c1ccccc1)c1c2c(cc3sc4ccccc4[n+]13)-c1cccc3cccc-2c13 ?
SRC1 inh: 30; NCOA3 inh: 56; LRH-1 inv ag: 72; NCOA2 inhibitor: 6; GalR3 antagonist: -4; NR2F2 inh: 49*; VP16 Luc counter: 10; NR2F2 inh conf: 57*

What do the screens show for `Cc1nnc(NC(=O)CSc2nc3ccccc3o2)s1`?
SRC1 inh: 15; NCOA3 inh: 11; LRH-1 inv ag: 9; NCOA2 inhibitor: 2; GalR3 antagonist: -2; NR2F2 inh: 10

What do the screens show for `C#CC[N+](C)(C)CCCCCCCCCCCC`?
SRC1 inh: 39; NCOA3 inh: 59; LRH-1 inv ag: 53; NCOA2 inhibitor: 31; GalR3 antagonist: 4; NR2F2 inh: 41*; VP16 Luc counter: 1; NR2F2 inh conf: 30

What do the screens show for `COc1ccc(CN2C[C@]3(C=C(C)Cn4c(=O)n(-c5ccccc5)c(=O)n43)N=C2NC(=O)c2ccccc2)c(OC)c1`?
NCOA2 inhibitor: -11; NR2F2 inh: -4

Results for COc1ccc(-c2cn[nH]c2-c2ccc(OCc3ccc([N+](=O)[O-])cc3)cc2O)cc1OC ?
SRC1 inh: 12; NCOA3 inh: 32; LRH-1 inv ag: 9; NCOA2 inhibitor: 21; GalR3 antagonist: 0; NR2F2 inh: 38*; VP16 Luc counter: -7; NR2F2 inh conf: 25

How did CC1=C/C(=N\NC(=S)Nc2cccnc2)CC(C)(C)C1 do in these assays?
SRC1 inh: -37; NCOA3 inh: -48; LRH-1 inv ag: -19; NCOA2 inhibitor: 3; GalR3 antagonist: 4; NR2F2 inh: 39*; VP16 Luc counter: -16; NR2F2 inh conf: 3

Results for CC(C)(N[C@@H](Cc1ccccc1)C(=O)NCCc1c[nH]c2ccccc12)C(=O)NC1CCCCC1 ?
NR2F2 inh: -29

How did Cc1ccc(/C=C2/CNC/C(=C/c3ccc(C)cc3)C2=O)cc1 do in these assays?
SRC1 inh: 36; NCOA3 inh: 12; LRH-1 inv ag: 80*; NCOA2 inhibitor: -54; GalR3 antagonist: -1; NR2F2 inh: 47*; VP16 Luc counter: 54*; NR2F2 inh conf: 50*

Results for O=C(CCCN1C(=O)/C(=C/c2ccccc2Cl)SC1=S)Nc1ccccn1 ?
SRC1 inh: 20; NCOA3 inh: 15; LRH-1 inv ag: 30; NCOA2 inhibitor: 69*; GalR3 antagonist: -9; NR2F2 inh: 40*; VP16 Luc counter: 6; NR2F2 inh conf: 25

What do the screens show for `CC(=O)Nc1sc2c(c1-c1nc3ccccc3s1)CCCN(C(C)C)C2`?
NR2F2 inh: 45*; VP16 Luc counter: -9; NR2F2 inh conf: -70

How did O=C(OC12CCCN(C1)/C(=C/c1ccncc1)C2)C1CCCCC1 (stereo not drawn) do in these assays?
NCOA2 inhibitor: 19; NR2F2 inh: 67*; VP16 Luc counter: 8; NR2F2 inh conf: 33

How did Cn1c(Cc2cccs2)nnc1SCC(=O)Nc1ccc2cn[nH]c2c1 do in these assays?
NCOA2 inhibitor: 11; NR2F2 inh: 42*; VP16 Luc counter: -13; NR2F2 inh conf: 5

How did Cc1c(C(=O)NCc2ccc(Cl)c(Cl)c2)sc(=O)n1Cc1ccc(C(=O)N(C)C)cc1 do in these assays?
SRC1 inh: -4; NCOA3 inh: 22; LRH-1 inv ag: 32; NCOA2 inhibitor: -5; GalR3 antagonist: 1; NR2F2 inh: 50*; VP16 Luc counter: 1; NR2F2 inh conf: 4

How did COCCn1c(C)c(C)c2c(NCCc3ccccc3)ncnc21 do in these assays?
SRC1 inh: 23; NCOA3 inh: 26; LRH-1 inv ag: 23; NCOA2 inhibitor: 12; GalR3 antagonist: -6; NR2F2 inh: 47*; VP16 Luc counter: 10; NR2F2 inh conf: 64*

Results for CCCn1c(NC(=O)c2ccc(Cl)c(S(=O)(=O)N3CCCC3)c2)nc2ccccc21 ?
SRC1 inh: -33; NCOA3 inh: -9; LRH-1 inv ag: -1; NCOA2 inhibitor: 21; GalR3 antagonist: -2; NR2F2 inh: 44*; VP16 Luc counter: -8; NR2F2 inh conf: 15

Results for CCC(C)NC(=O)C1CCN(S(=O)(=O)c2ccc3[nH]c(=O)oc3c2)CC1 (stereo not drawn) ?
NCOA2 inhibitor: -10; NR2F2 inh: 10

Results for Cn1c(NC(=O)c2ccccc2)nc(Cc2ccccc2)c1-c1ccccc1 ?
NCOA2 inhibitor: -1; NR2F2 inh: 5

Results for COC(=O)[C@]12C[C@H](CC(=O)NCc3cccc4ccccc34)C(=O)N(Cc3ccco3)C1=C[C@H](C(C)(C)C)O[C@@H]2C ?
NCOA2 inhibitor: 19; NR2F2 inh: 1

Results for C=C(C)Cn1c(N2CCN(c3ccc(OC)cc3)CC2)nc2c1c(=O)n(C)c(=O)n2C ?
SRC1 inh: 4; NCOA3 inh: 14; LRH-1 inv ag: 11; NCOA2 inhibitor: -3; GalR3 antagonist: 10; NR2F2 inh: 41*; VP16 Luc counter: 3; NR2F2 inh conf: 15

What do the screens show for `COc1ccc(-c2nnc(SCc3c(F)cccc3F)n2N)cc1`?
NCOA2 inhibitor: -40; NR2F2 inh: -40

Bioassay records (PubChem BioAssay)
